# The panel holds about 83,000 compounds, 20% with a hit somewhere; the sample as a whole holds those more often.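 Assay: single dose, 48 h. Readout: percent growth (0 = no net growth; negative = cell death). Active: <10.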 Values without a mark were called inactive. Calls of active or inactive are those of the source.
# Experiments:
# Assay in all cases: NCI-60 one-dose screen, 48 h (100 = growth as untreated, 0 = no growth, -100 = all killed)
# Details in all cases: 10 µM unless noted
# [1] = test system: NCI-H23 lung
# [2] = test system: NCI-H226 lung
# [3] = test system: NCI-H322M lung
# [4] = test system: HOP-62 NSCLC
# [5] = test system: NCI-H460 lung
# [6] = test system: HOP-92 NSCLC
# [7] = test system: NCI-H522 lung
# [8] = test system: A549/ATCC NSCLC
# [9] = test system: 786-0 renal
# [10] = test system: COLO 205 colon
# [11] = test system: DU-145 prostate
# [12] = test system: K-562 leukemia
# [13] = test system: MALME-3M melanoma
# [14] = test system: MDA-MB-231 breast
# [15] = test system: RXF 393 renal
# [16] = test system: SF-268 CNS
# [17] = test system: SF-295 CNS
# [18] = test system: SF-539 CNS
# [19] = test system: UACC-257 melanoma
# [20] = test system: M14 melanoma
Compound,growth [1],growth [2],growth [3],growth [4],growth [5],growth [6],growth [7],growth [8],growth [9],growth [10],growth [11],growth [12],growth [13],growth [14],growth [15],growth [16],growth [17],growth [18],growth [19],growth [20]
c1ccc2cc(Cn3c[n+](Cc4ccc5ccccc5c4)c4ccccc43)ccc2c1,-0.737% (active),19.6%,34.6%,3.98% (active),-34.2% (active),-27.7% (active),-28.8% (active),30.9%,-68.2% (active),-80.7% (active),15%,-49.7% (active),-17.8% (active),-54.1% (active),-56.5% (active),-30.5% (active),6.18% (active),17.7%,-38.6% (active),-80.6% (active)
COc1cc2c(/C=C3\C(=O)Nc4ccccc43)c(C(=O)O)[nH]c2cc1C,82.5%,89.2%,105%,92%,105%,63.8%,93.5%,106%,108%,120%,118%,103%,99.5%,87.9%,107%,96.6%,101%,101%,106%,105%
Cc1cccc(-n2c(C)nc3ccc(N4CCCNC4=O)cc3c2=O)c1,98.5%,96.5%,103%,101%,112%,95.1%,96.4%,102%,102%,105%,109%,102%,102%,106%,116%,105%,101%,91.9%,105%,102%
CCOC(=O)Nc1nc2ccc(SCC(C)C)cc2s1,40.9%,46.6%,36.7%,22.6%,19.3%,33.6%,4.9% (active),28.5%,27.8%,-14.9% (active),42.2%,18%,32.4%,40.6%,-3.43% (active),45.2%,26.1%,12.3%,55%,25.8%
CCOC(=O)C(=Cc1cccc(C#N)c1)C(=O)OCC,68.4%,38.1%,91%,115%,95.9%,63.2%,16.7%,75.5%,86.4%,47.1%,48%,22.7%,49.9%,55.4%,33.5%,64.1%,95.9%,62.9%,69.6%,62.3%
Cc1nc2sc(C(=O)Nc3ccc(Cl)cc3)c(N)c2cc1C(O)c1ccccc1 (stereo not given),42.6%,57%,57.6%,45.1%,17.4%,44.8%,33.2%,42.1%,46.5%,29.6%,34.7%,9.79% (active),44.1%,52.2%,47.3%,54.2%,44.5%,37.7%,46.1%,19.7%
NC(=O)c1ccc(NC(=O)c2oc3ccccc3c2-c2cnn(-c3ccccc3)c2)cc1,-21.9% [50 µM] (active),13.9% [50 µM],23.7% [50 µM],5.91% [50 µM] (active),5.78% [50 µM] (active),-27.3% [50 µM] (active),21.4% [50 µM],8.08% [50 µM] (active),-26.8% [50 µM] (active),19.9% [50 µM],7.15% [50 µM] (active),46% [50 µM],-7.76% [50 µM] (active),-68% [50 µM] (active),-29.1% [50 µM] (active),27.4% [50 µM],15.6% [50 µM],-21.7% [50 µM] (active),47.3% [50 µM],-0.698% [50 µM] (active)
COC(=O)c1c2c(n3ccc(C)cc13)C(=O)c1ccccc1C2=O,50.9%,62.1%,22.1%,78.4%,4.07% (active),76.7%,47.5%,-41.6% (active),80.3%,42.5%,75.2%,60.8%,62.2%,77.9%,75.9%,74.9%,67.6%,94.8%,72.4%,63.5%
COc1ccc2cc(Cn3cc[n+](Cc4ccc5ccccc5c4)c3)ccc2c1,36%,49.2%,65.8%,49.8%,38.3%,-11.8% (active),-13.6% (active),57.1%,51%,-66.3% (active),52.2%,18.4%,24.3%,29.8%,4.94% (active),22.6%,67%,48.5%,-15.8% (active),17.5%
Cc1nc2sc(C(=O)Nc3cccc(Cl)c3)c(N)c2cc1C(O)c1ccccc1 (stereo not given),32%,54.1%,60.2%,45.3%,6.05% (active),77.2%,3.93% (active),21.1%,36.8%,20.8%,19.7%,6.94% (active),49.7%,22.3%,27.7%,42.3%,28.8%,-3.45% (active),35%,15%
c1ccc(CCc2ccccc2-c2cc(-c3ccccc3)on2)cc1,75.1%,96.5%,87%,96.5%,82.4%,103%,80.1%,97.7%,94.5%,100%,92%,71.2%,102%,84.3%,94.2%,97.1%,96.3%,93.8%,99.9%,87.8%
COC(=O)/C(CCC=C(C)C)=C1\[C@@H](OC(C)=O)C[C@@]2(C)[C@H]1CC(=O)[C@H]1[C@@]3(C)CCC(N4CCCC4)[C@@H](C)[C@@H]3CC[C@@]12C (stereo not given in full),91.5%,113%,99.6%,102%,101%,77.2%,102%,104%,93.1%,106%,101%,12.5%,100%,130%,98.3%,97.6%,98.3%,102%,110%,93.1%
COc1ccc2cc(-c3ccc(-c4ccc(C(=N)N)s4)s3)ccc2c1,0.368% (active),97%,22.6%,-8.34% (active),-59.8% (active),65.5%,-46.7% (active),-18.9% (active),-53.6% (active),-4.44% (active),-67.2% (active),-42.8% (active),101%,-15.2% (active),-25.9% (active),-33.9% (active),86%,89.5%,62.8%,36.2%
CCN1C(=O)N(CC)C2C1NN=c1s/c(=C3\C(=O)N(CCc4ccccc4)c4ccccc43)c(=O)n12 (stereo not given),22.7%,24.8%,36.1%,24.4%,1.95% (active),38.1%,-5.28% (active),16.1%,22.1%,7.44% (active),5.49% (active),7.99% (active),33.3%,2.5% (active),-5.91% (active),47%,9.5% (active),-37.4% (active),53.2%,13.6%
C=CC(C)(O)CC/C=C(\CO)C(=O)OC1C(C)OC(O[C@](C)(C=C)CC/C=C(\CO)C(=O)O[C@H]2C[C@@]3(C(=O)OC4OC(CO)C(O)C(O)C4OC4OC(C)C(OC5OC(CO)C(O)C5O)C(OC5OC(CO)C(O)C(O)C5O)C4O)C(CC2(C)C)C2=CCC4[C@@]5(C)CC[C@H](OC6OC(COC7OC(C)C(O)C(O)C7OC7OCC(O)C(O)C7O)C(O)C(O)C6NC(C)=O)C(C)(C)C5CC[C@@]4(C)[C@]2(C)C[C@H]3O)C(O)C1O (stereo not given in full),11.9%,2.06% (active),-78.4% (active),-66.9% (active),57.8%,-46.2% (active),-58.8% (active),-37.5% (active),-77.5% (active),-69.3% (active),-91.2% (active),22.8%,-56.2% (active),-29.8% (active),-31.3% (active),-53.4% (active),-59.4% (active),6.98% (active),-53.5% (active),-34.1% (active)

# Reference: PubChem BioAssay (NCI)
